According to PubChem BioAssay (EPA / NIEHS):
Records with an inconclusive call do not appear. Calls of active or inactive are those of the source. The calls were made as follows, unless noted: active = hit-call score of the fitted dose curve at least 0.9, where 1 is the maximum; inactive = score below 0.9.

What was measured:
[1] = target: Myc proto-oncogene protein (Homo sapiens) (UniProt P01106); assay: ATG_Myc_CIS: Attagene CIS-FACTORIAL HepG2 Assay for human Myelocytomatosis (Myc) Proto-Oncogene Transcription Factor (AID 2282990); conditions: HepG2, Attagene cis-reporter transcription factor activity; actives raise or lower the signal
Chain of Myc proto-oncogene protein (Homo sapiens) (P01106 whole entry, looked up): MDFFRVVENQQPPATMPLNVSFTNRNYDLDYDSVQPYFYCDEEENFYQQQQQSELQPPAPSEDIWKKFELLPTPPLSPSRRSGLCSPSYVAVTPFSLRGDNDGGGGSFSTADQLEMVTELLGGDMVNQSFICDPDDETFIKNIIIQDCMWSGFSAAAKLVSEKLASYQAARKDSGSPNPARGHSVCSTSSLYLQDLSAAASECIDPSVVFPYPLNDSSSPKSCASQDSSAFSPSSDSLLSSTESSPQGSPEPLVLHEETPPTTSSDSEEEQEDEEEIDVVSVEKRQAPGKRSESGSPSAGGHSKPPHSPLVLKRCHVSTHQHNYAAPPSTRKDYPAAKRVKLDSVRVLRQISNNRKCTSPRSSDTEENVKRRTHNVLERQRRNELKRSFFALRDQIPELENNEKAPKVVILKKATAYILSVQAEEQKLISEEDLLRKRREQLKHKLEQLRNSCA
Procedure, shortened: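 DMSO-normalised, bidirectionally fitted reporter mRNA signal. HepG2 cells transfected with cis reporter constructs, treated 24 h; transcripts detected by RT-PCR, 6-FAM primer extension and CE.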

[2] = ATG_NRF2_ARE_CIS: Attagene CIS-FACTORIAL HepG2 Assay for human Nuclear Factor Erythroid 2 Related Factor 2 (NFR2) response to Antioxidant Response Elements (ARE) (AID 2282992); conditions: HepG2 Attagene ARE/NRF2 reporter, transcription factor activity; actives raise or lower the signal
Procedure, shortened: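 Endogenous transcription factor activity read out as reporter transcript levels (RT-PCR plus capillary electrophoresis, fluorescence) in transiently transfected HepG2 cells. Measured at 24 h after dosing; gain or loss of signal fitted versus DMSO.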

[3] = ATG_Oct_MLP_CIS: Attagene CIS-FACTORIAL HepG2 Assay for human Octamer-Binding Transcription Factor (Oct) (AID 2282993); conditions: HepG2 Attagene cis-factorial Oct reporter, mRNA; actives raise or lower the signal
Procedure, shortened: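 Readout is reporter transcript level from RT-PCR with fluorescent primer extension and capillary electrophoresis, fitted in both directions against DMSO. Transfected HepG2 reporter units report endogenous factor activity after 24 h dosing.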

[4] = target: Cellular tumor antigen p53 (Homo sapiens) (UniProt P04637); assay: ATG_p53_CIS: Attagene CIS-FACTORIAL HepG2 Assay for human p53 Transcription Factor (AID 2282994); conditions: HepG2 p53 cis-element reporter, Attagene mRNA; actives raise or lower the signal
Chain of Cellular tumor antigen p53 (Homo sapiens) (P04637 whole entry, looked up): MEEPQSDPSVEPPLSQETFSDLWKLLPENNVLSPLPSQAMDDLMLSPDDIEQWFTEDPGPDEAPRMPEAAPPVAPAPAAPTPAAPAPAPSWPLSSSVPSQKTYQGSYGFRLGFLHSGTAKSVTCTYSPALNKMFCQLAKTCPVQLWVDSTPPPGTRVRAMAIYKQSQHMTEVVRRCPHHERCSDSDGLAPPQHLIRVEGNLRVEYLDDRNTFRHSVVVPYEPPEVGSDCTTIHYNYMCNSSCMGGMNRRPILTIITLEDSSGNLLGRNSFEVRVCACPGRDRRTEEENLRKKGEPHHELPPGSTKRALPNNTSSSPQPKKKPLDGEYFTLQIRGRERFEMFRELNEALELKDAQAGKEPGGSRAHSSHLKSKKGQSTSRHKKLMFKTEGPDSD
Procedure, shortened: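 Endogenous p53 activity read in transiently transfected HepG2 from a cis-element-driven reporter transcript after 24 h exposure. RNA reverse-transcribed, PCR-amplified, fluorescently labelled and sized by capillary electrophoresis; gain or loss fitted against DMSO baseline.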

[5] = BSK_3C_uPAR: BioMAP Diversity Plus: 3C Assay for Urokinase-type plasminogen activator receptor (uPAR) Biomarker Activity (AID 2282998); conditions: BioMAP 3C HUVEC, uPAR biomarker ELISA; actives raise or lower the signal
Procedure, shortened: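 Cell-surface uPAR on HUVEC (3C system) read by ELISA at 24 h post-treatment, with DMSO as baseline and fitting in both directions. Parallel cultures stained with SRB to flag overt cytotoxicity.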

[6] = BSK_3C_VCAM1: BioMAP Diversity Plus: 3C Assay for Vascular cell adhesion molecule 1 (VCAM1) Biomarker Activity (AID 2282999); conditions: BioMAP 3C HUVEC, VCAM1 ELISA, cytokine-stimulated; actives raise or lower the signal
Procedure, shortened: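 Vascular primary endothelium (human umbilical vein) was exposed to chemicals and assayed 24 h later. VCAM-1 levels came from ELISA, with DMSO serving as baseline for bidirectional fitting.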

[7] = BSK_4H_Eotaxin3: BioMAP Diversity Plus: 4H Assay for Eotaxin 3 Biomarker Activity (AID 2283000); conditions: primary human endothelial cells (HUVEC); actives raise or lower the signal;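 as to outcome: CCL26 protein level quantified by ELISA in parallel with SRB cytotoxicity check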
Procedure, shortened: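 HUVEC, 24 h post-dose, ELISA for Eotaxin-3/CCL26. Gain or loss of signal fitted bidirectionally vs DMSO baseline.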

[8] = target: human Peroxisome Proliferator-activated Receptor delta (PPARd), PPARD (gene 5467) (UniProt Q03181); assay: ATG_PPARd_TRANS: Attagene TRANS-FACTORIAL HepG2 Assay for human Peroxisome Proliferator-activated Receptor delta (PPARd) (AID 2283002; active = hit-call score of the fitted dose curve at least 0.9, where 1 is the maximum)
Chain of human Peroxisome Proliferator-activated Receptor delta (PPARd), PPARD (gene 5467) (Q03181 whole entry, looked up, the tested form may be a part): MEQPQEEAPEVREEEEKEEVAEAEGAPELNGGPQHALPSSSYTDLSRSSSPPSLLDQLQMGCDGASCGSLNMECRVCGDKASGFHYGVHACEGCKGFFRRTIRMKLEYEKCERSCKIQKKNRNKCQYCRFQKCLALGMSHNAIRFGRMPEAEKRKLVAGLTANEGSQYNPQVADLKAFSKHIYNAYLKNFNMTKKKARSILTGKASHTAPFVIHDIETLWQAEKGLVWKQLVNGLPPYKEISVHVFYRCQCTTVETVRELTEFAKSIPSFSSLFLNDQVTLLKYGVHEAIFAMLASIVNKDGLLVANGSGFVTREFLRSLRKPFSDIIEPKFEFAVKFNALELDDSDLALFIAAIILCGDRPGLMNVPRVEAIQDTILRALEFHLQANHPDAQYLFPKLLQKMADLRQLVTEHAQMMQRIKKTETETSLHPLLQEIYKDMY
Procedure, shortened: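 Measured quantity: GAL4-UAS reporter transcript induction in HepG2 after 24 h chemical dosing, with NR-Gal4 chimeras supplied by transient transfection. Detection by RT-PCR and capillary electrophoresis; upward fit against DMSO.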

[9] = read-out: Intercellular Adhesion Molecule 1 (ICAM1), ICAM1 (gene 3383); assay: BSK_3C_ICAM1: BioMAP Diversity Plus: 3C Assay for Intercellular Adhesion Molecule 1 (ICAM1) Biomarker Activity (AID 2283003); conditions: primary human endothelial cells (HUVEC); actives raise or lower the signal
Procedure, shortened: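 ELISA read-out of ICAM-1; HUVEC (primary human), 3C system, 24 h post-dosing; bidirectional fit vs DMSO baseline.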

[10] = BSK_3C_Proliferation: Cell Proliferation Assessment in the BioMAP Diversity Plus: 3C Assay (AID 2283006); conditions: primary human endothelial cells (HUVEC);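 as to AC50: potency may reflect either rise or fall in cell number versus DMSO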
Procedure, shortened: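 HUVEC, sub-confluent; 48 h chemical exposure; 10% TCA fix, 0.1% SRB stain, A560 total protein. Gain or loss of signal fitted both directions vs DMSO control.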

[11] = target: Peroxisome proliferator-activated receptor gamma (Homo sapiens) (UniProt P37231); assay: ATG_PPARg_TRANS: Attagene TRANS-FACTORIAL HepG2 Assay for human Peroxisome Proliferator-activated Receptor-gamma (PPARg) (AID 2283007; active = hit-call score of the fitted dose curve at least 0.9, where 1 is the maximum)
Chain of Peroxisome proliferator-activated receptor gamma (Homo sapiens) (P37231 whole entry, looked up): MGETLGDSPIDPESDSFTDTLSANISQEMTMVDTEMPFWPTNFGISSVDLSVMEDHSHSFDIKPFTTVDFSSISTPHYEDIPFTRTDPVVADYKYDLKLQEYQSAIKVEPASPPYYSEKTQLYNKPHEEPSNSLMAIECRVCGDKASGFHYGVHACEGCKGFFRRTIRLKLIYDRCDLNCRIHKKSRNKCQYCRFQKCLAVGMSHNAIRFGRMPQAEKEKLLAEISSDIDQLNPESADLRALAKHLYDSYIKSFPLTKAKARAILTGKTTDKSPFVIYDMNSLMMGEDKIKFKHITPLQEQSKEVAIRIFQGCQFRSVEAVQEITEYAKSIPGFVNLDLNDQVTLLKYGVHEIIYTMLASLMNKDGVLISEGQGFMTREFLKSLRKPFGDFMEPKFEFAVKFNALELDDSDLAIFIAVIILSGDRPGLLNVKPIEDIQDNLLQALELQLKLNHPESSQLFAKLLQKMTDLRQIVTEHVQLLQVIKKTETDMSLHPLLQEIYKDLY
Procedure, shortened: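 Twenty-four hours after chemical dosing of transiently transfected HepG2 cells, isolated RNA was converted to cDNA, reporter sequences amplified and 6-FAM-labelled, then HpaI-digested and analysed by capillary electrophoresis. Signal increase against DMSO was fitted.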

[12] = target: Nuclear receptor subfamily 1 group I member 2 (Homo sapiens) (UniProt O75469); assay: ATG_PXR_TRANS: Attagene TRANS-FACTORIAL HepG2 Assay for human Pregnane X Receptor (PXR) (AID 2283008; active = hit-call score of the fitted dose curve at least 0.9, where 1 is the maximum)
Chain of Nuclear receptor subfamily 1 group I member 2 (Homo sapiens) (O75469 whole entry, looked up, the tested form may be a part): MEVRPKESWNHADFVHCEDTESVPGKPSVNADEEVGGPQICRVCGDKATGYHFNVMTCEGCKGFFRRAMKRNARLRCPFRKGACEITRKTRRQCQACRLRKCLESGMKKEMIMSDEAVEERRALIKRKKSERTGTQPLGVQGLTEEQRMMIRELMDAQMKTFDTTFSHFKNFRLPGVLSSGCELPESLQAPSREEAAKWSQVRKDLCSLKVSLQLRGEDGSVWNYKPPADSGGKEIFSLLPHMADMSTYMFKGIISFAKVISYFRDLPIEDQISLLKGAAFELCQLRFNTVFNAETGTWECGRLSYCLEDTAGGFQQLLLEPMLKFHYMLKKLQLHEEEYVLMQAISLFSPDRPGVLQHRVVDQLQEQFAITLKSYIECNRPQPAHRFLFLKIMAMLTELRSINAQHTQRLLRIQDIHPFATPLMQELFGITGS
Procedure, shortened: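 Transactivation by exogenous PXR–GAL4 fusion measured as reporter transcript induction after 24 h compound treatment of transfected human HepG2 cells. Read-out via RT-PCR and capillary electrophoresis of labelled fragments, fitted upward relative to DMSO.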

[13] = target: human RAR-related Orphan Receptor beta (RORb), RORB (gene 6096) (UniProt Q92753); assay: ATG_RORb_TRANS: Attagene TRANS-FACTORIAL HepG2 Assay for human RAR-related Orphan Receptor beta (RORb) (AID 2283010; active = hit-call score of the fitted dose curve at least 0.9, where 1 is the maximum)
Chain of human RAR-related Orphan Receptor beta (RORb), RORB (gene 6096) (Q92753 whole entry, looked up, the tested form may be a part): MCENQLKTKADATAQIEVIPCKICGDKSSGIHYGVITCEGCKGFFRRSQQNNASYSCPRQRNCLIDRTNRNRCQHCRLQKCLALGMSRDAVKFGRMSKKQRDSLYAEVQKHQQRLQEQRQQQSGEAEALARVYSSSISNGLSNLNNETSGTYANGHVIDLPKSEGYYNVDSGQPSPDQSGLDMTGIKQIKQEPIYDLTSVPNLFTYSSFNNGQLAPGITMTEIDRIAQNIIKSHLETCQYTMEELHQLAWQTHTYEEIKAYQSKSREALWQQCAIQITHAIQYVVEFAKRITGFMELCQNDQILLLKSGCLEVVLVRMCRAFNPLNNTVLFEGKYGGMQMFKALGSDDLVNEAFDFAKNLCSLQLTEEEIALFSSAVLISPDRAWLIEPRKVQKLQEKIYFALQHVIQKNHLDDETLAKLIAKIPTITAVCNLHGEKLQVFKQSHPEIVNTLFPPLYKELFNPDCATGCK
Procedure, shortened: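 HepG2, transient MRTU transfection (GAL4-UAS reporters, exogenous NR-Gal4 chimeras); 24 h compound exposure; total RNA → RT-PCR → 6-FAM primer extension → HpaI digest → CE fluorescence. Positive direction vs DMSO baseline.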

[14] = target: human Peroxisome Proliferator-activated Receptor alpha (PPARa), PPARA (gene 5465) (UniProt Q07869); assay: ATG_PPARa_TRANS: Attagene TRANS-FACTORIAL HepG2 Assay for human Peroxisome Proliferator-activated Receptor alpha (PPARa) (AID 2283001; active = hit-call score of the fitted dose curve at least 0.9, where 1 is the maximum)
Chain of human Peroxisome Proliferator-activated Receptor alpha (PPARa), PPARA (gene 5465) (Q07869 whole entry, looked up, the tested form may be a part): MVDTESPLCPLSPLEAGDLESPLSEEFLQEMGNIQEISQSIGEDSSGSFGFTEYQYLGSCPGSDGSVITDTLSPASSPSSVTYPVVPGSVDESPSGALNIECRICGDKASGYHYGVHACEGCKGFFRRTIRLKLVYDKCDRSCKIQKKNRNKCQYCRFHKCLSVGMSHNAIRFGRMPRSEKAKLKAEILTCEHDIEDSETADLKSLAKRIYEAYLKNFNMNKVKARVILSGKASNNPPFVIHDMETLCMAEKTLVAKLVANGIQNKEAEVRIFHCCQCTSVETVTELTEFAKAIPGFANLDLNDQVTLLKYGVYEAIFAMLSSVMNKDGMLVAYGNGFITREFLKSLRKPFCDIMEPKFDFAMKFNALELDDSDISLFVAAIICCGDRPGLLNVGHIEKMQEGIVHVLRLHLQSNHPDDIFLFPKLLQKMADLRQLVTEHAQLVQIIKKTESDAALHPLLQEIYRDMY
Procedure, shortened: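 Exposure: 24 h, transiently transfected HepG2 cells. Endpoint: GAL4-UAS reporter mRNA, RT-PCR with capillary electrophoresis fluorescence. Baseline: DMSO; increases fitted.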

[15] = target: Retinoic acid receptor alpha (Homo sapiens) (UniProt P10276); assay: ATG_RARa_TRANS: Attagene TRANS-FACTORIAL HepG2 Assay for human Retinoic Acid Receptor alpha (RARa) (AID 2283005; active = hit-call score of the fitted dose curve at least 0.9, where 1 is the maximum;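 as to AC50: potency for increased reporter signal meaning RARa activation over DMSO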)
Chain of Retinoic acid receptor alpha (Homo sapiens) (P10276 whole entry, looked up, the tested form may be a part): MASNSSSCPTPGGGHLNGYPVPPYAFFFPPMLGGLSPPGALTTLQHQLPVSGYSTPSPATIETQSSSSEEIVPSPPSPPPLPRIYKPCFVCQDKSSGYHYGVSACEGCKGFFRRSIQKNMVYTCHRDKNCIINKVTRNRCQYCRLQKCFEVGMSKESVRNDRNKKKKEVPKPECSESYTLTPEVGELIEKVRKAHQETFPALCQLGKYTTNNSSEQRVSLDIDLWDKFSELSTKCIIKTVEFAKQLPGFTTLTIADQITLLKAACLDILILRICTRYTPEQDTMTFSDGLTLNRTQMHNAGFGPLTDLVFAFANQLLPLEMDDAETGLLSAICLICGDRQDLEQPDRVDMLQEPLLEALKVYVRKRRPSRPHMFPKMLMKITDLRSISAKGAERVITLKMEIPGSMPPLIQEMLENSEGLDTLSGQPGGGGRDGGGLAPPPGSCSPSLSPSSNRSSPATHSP
Procedure, shortened: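 HepG2 cells transiently transfected with multiple reporter units expressing chimeric RARα-GAL4 fusion, with GAL4-UAS-driven reporters. After 24 h compound exposure, reporter mRNA induction quantified by RT-PCR and capillary electrophoresis with fluorescent labeling; gain-of-signal fitted relative to DMSO control.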

[16] = target: human Retinoic Acid Receptor gamma (RARg), RARG (gene 5916) (UniProt P13631); assay: ATG_RARg_TRANS: Attagene TRANS-FACTORIAL HepG2 Assay for human Retinoic Acid Receptor gamma (RARg) (AID 2283009; active = hit-call score of the fitted dose curve at least 0.9, where 1 is the maximum)
Procedure, shortened: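 Readout: reporter transcript levels via RT-PCR, 6-FAM primer-extension labelling, HpaI digestion and capillary electrophoresis. Cells: HepG2 carrying transfected RARg-GAL4 chimera plus UAS reporter set. Dosing 24 h; DMSO negative control.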

[17] = target: human RAR-related Orphan Receptor gamma (RORg), RORC (gene 6097) (UniProt P51449); assay: ATG_RORg_TRANS: Attagene TRANS-FACTORIAL HepG2 Assay for human RAR-related Orphan Receptor gamma (RORg) (AID 2283011; active = hit-call score of the fitted dose curve at least 0.9, where 1 is the maximum)
Chain of human RAR-related Orphan Receptor gamma (RORg), RORC (gene 6097) (P51449 whole entry, looked up, the tested form may be a part): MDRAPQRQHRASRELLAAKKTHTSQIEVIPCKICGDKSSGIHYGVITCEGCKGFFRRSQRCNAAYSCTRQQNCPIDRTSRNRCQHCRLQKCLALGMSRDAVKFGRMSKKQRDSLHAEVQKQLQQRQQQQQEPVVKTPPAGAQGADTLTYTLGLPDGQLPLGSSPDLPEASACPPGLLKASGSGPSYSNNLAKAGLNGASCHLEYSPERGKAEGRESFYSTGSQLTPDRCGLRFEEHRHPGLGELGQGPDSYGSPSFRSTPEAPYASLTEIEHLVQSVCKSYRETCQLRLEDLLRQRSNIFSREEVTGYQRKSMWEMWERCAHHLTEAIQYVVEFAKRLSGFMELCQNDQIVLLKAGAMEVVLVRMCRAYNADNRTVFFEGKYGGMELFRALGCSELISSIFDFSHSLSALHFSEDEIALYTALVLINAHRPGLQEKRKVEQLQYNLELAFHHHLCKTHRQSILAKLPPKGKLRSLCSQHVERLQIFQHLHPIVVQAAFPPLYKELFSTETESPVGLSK
Procedure, shortened: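 Readout: reporter transcript induction (RT-PCR, fluorescent primer extension, capillary electrophoresis) after 24 h compound exposure of transiently transfected HepG2 cells carrying a RORg-Gal4 chimera and GAL4-UAS reporters; DMSO served as baseline, with increasing signal fitted.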

[18] = ATG_NF_kB_CIS: Attagene CIS-FACTORIAL HepG2 Assay for human Nuclear Factor Kappa B (NF-kB) (AID 2282991); conditions: HepG2 Attagene cis-factorial NF-kB reporter mRNA; actives raise or lower the signal
Procedure, shortened: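 Fluorescence of labelled RT-PCR products separated by capillary electrophoresis gives reporter mRNA levels from transfected HepG2 cells exposed 24 h; values are fitted in both directions relative to DMSO.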

[19] = target: human Retinoic Acid Receptor beta (RARb), RARB (gene 5915) (UniProt P10826); assay: ATG_RARb_TRANS: Attagene TRANS-FACTORIAL HepG2 Assay for human Retinoic Acid Receptor beta (AID 2283004; active = hit-call score of the fitted dose curve at least 0.9, where 1 is the maximum)
Chain of human Retinoic Acid Receptor beta (RARb), RARB (gene 5915) (P10826 whole entry, looked up, the tested form may be a part): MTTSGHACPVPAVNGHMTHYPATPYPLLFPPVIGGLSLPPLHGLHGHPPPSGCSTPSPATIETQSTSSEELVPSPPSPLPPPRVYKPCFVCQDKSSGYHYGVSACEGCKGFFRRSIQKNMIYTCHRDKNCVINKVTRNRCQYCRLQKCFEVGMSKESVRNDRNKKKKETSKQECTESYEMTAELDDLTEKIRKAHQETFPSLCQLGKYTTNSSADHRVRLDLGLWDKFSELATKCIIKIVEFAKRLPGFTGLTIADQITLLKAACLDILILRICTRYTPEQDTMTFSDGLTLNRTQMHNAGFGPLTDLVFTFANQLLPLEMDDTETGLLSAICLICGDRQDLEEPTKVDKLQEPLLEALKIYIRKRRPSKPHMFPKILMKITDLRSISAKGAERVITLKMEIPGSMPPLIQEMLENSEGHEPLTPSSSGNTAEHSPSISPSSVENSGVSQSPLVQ
Procedure, shortened: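 HepG2 cells transiently transfected with multiplexed GAL4-UAS reporter units expressing chimeric NR–Gal4 fusions; 24 h compound exposure. Reporter mRNA quantified by RT-PCR, 6-FAM labelling, HpaI digestion and capillary electrophoresis; gain-of-signal fitted against DMSO baseline.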

[20] = BSK_3C_TissueFactor: BioMAP Diversity Plus: 3C Assay for Tissue Factor Biomarker Activity (AID 2282997); conditions: BioMAP 3C HUVEC, tissue factor biomarker readout; actives raise or lower the signal
Procedure, shortened: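 Readout: Tissue Factor ELISA. Cells: human primary umbilical vein endothelium. Time: 24 h after dosing. Analysis: bidirectional fit, DMSO baseline.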

CCOP(=S)(OCC)OP(=S)(OCC)OCC
outcome [1]: inactive | outcome [2]: inactive | outcome [3]: inactive | outcome [4]: inactive | AC50 [5]: 34 µM (active) | AC50 [6]: 31.9 µM (active) | AC50 [7]: 35.6 µM (active) | outcome [8]: inactive | AC50 [9]: 36.8 µM (active) | AC50 [10]: 31.6 µM (active) | AC50 [11]: 25.8 µM (active) | AC50 [12]: 0.94 µM (active) | outcome [13]: inactive

Brc1c(Br)c(Br)c(Oc2c(Br)c(Br)c(Br)c(Br)c2Br)c(Br)c1Br
outcome [1]: inactive | outcome [2]: inactive | outcome [3]: inactive | outcome [4]: inactive | outcome [14]: inactive | outcome [8]: inactive | outcome [15]: inactive | outcome [11]: inactive | outcome [12]: inactive | outcome [16]: inactive | outcome [13]: inactive | outcome [17]: inactive

O=S(=O)(C(Cl)(Cl)Cl)C(Cl)(Cl)Cl
AC50 [1]: 11.1 µM (active) | AC50 [2]: 2.87 µM (active) | AC50 [3]: 16.4 µM (active) | AC50 [4]: 15.1 µM (active) | AC50 [5]: 1.24 µM (active) | AC50 [6]: 2.08 µM (active) | AC50 [7]: 1.47 µM (active) | outcome [8]: inactive | AC50 [9]: 2.9 µM (active) | AC50 [10]: 0.2 µM (active) | outcome [11]: inactive

C1CCC(C2CCCCC2)CC1
outcome [1]: inactive | outcome [18]: inactive | AC50 [2]: 23.8 µM (active) | outcome [3]: inactive | outcome [8]: inactive | outcome [19]: inactive | outcome [12]: inactive | outcome [13]: inactive | outcome [17]: inactive

CC(C)(C)c1cc([N+](=O)[O-])cc(C(C)(C)C)c1O
outcome [1]: inactive | AC50 [2]: 2.48 µM (active) | AC50 [3]: 19.8 µM (active) | outcome [4]: inactive | AC50 [5]: 0.467 µM (active) | AC50 [6]: 9.12 µM (active) | AC50 [7]: 0.016 µM (active) | outcome [14]: inactive | outcome [8]: inactive | outcome [9]: inactive | outcome [19]: inactive | AC50 [15]: 2.37 µM (active) | AC50 [10]: 0.704 µM (active) | AC50 [11]: 5.15 µM (active) | AC50 [12]: 6.49 µM (active) | outcome [16]: inactive

C=CC(=O)NC(C)(C)CC(C)=O
outcome [1]: inactive | outcome [2]: inactive | outcome [3]: inactive | outcome [4]: inactive | outcome [14]: inactive | outcome [12]: inactive | outcome [13]: inactive | outcome [17]: inactive

CN(N=O)C(N)=O
outcome [1]: inactive | outcome [2]: inactive | outcome [3]: inactive | outcome [4]: inactive | outcome [14]: inactive | outcome [11]: inactive | outcome [12]: inactive

O=C(O)COc1cc(Cl)c(Cl)cc1Cl
outcome [1]: inactive | outcome [2]: inactive | outcome [3]: inactive | outcome [20]: inactive | outcome [5]: inactive | outcome [6]: inactive | outcome [7]: inactive | outcome [8]: inactive | outcome [9]: inactive | outcome [10]: inactive | AC50 [11]: 32.6 µM (active) | outcome [12]: inactive

CCOC(=O)OC1=C(c2cc(C)ccc2C)C(=O)NC12CCC(OC)CC2 (stereo not drawn)
outcome [1]: inactive | AC50 [2]: 69.8 µM (active) | outcome [3]: inactive | outcome [4]: inactive | outcome [8]: inactive | outcome [11]: inactive | outcome [12]: inactive | outcome [13]: inactive

N#Cc1cccnc1
outcome [1]: inactive | outcome [2]: inactive | outcome [3]: inactive | outcome [5]: inactive | outcome [6]: inactive | outcome [7]: inactive | outcome [14]: inactive | outcome [8]: inactive | outcome [9]: inactive | outcome [10]: inactive | outcome [12]: inactive | outcome [13]: inactive
